# Source: the supplement of paper PMC12494721
# Structures can show the parent of a compound that is named as a salt.
# Columns and labels:
# Details in all cases: incubation time: 27 h, anaerobic, 37 °C;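 for the amine columns active = adjusted P below 0.05 in both replicates with a change the same way and a mean fold change under 0.8 or over 1.25; inactive = the rest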
# [1] = system: Clostridium sporogenes DSM 1664; assay: growth (OD595) fold change vs plate DMSO controls (fold change (ratio)); higher = more growth
# Procedure, shortened: (§1)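 Each value is the mean of 2 biological replicates, and fold changes above 1.5 were set to NA. The underlying readings were taken at 595 nm from shaken anaerobic mGAM cultures in 96-well plates after 27 h at 37 °C. They were blank-subtracted, corrected for compound background using 20 µM compound solutions in water, and converted to OD with a calibration factor of 5. Growth is the fold change relative to the median of the plate DMSO controls.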
# Escherichia coli IAI1 [2] = assay: as above
# Procedure, shortened: as §1
# [3] = system: Klebsiella aerogenes DSM 30053; assay: as above
# Procedure, shortened: as §1
# [4] = system: Ruminococcus gnavus DSM 108212; assay: as above
# Procedure, shortened: as §1
# [5] = system: Klebsiella aerogenes DSM 30053; assay: fold change of Histamine concentration vs plate DMSO controls (fold change (ratio)); higher = more amine produced, active = hit call of the paper (significant change in both replicates, either direction)
# Procedure, shortened: (§2)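 Anaerobic mGAM cultures of four gut bacterial strains were grown at 37 °C for 27 h in 80 µL wells, starting at OD 0.1 before 1:1 dilution. Compounds were at 20 µM final (sweeteners 50 µM). Whole cultures were extracted with cold acetonitrile/methanol containing 0.1% formic acid and centrifuged. Amines were quantified by LC–triple-quadrupole MS (dynamic MRM) against external calibration curves and drift-corrected within batch. Each value is the fold change versus plate DMSO controls, averaged over 2 biological replicates.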
# [6] = system: Clostridium sporogenes DSM 1664; assay: fold change of Tryptamine concentration vs plate DMSO controls (fold change (ratio)); higher = more amine produced, active = hit call of the paper (significant change in both replicates, either direction)
# Procedure, shortened: as §2
# [7] = system: Ruminococcus gnavus DSM 108212; assay: as above
# Procedure, shortened: as §2
# Escherichia coli IAI1 [8] = assay: fold change of Putrescine concentration vs plate DMSO controls (fold change (ratio)); higher = more amine produced, active = hit call of the paper (significant change in both replicates, either direction)
# Procedure, shortened: as §2
# [9] = system: Klebsiella aerogenes DSM 30053; assay: as above
# Procedure, shortened: as §2
# Escherichia coli IAI1 [10] = assay: fold change of Cadaverine concentration vs plate DMSO controls (fold change (ratio)); higher = more amine produced, active = hit call of the paper (significant change in both replicates, either direction)
# Procedure, shortened: as §2
# [11] = system: Klebsiella aerogenes DSM 30053; assay: as above
# Procedure, shortened: as §2
# [12] = system: Ruminococcus gnavus DSM 108212; assay: fold change of 2-Phenylethylamine concentration vs plate DMSO controls (fold change (ratio)); higher = more amine produced, active = hit call of the paper (significant change in both replicates, either direction)
# Procedure, shortened: as §2
SMILES,growth [1],growth (Escherichia coli IAI1 [2]),growth [3],growth [4],fold change of Histamine concentration [5],fold change of Tryptamine concentration [6],fold change of Tryptamine concentration [7],fold change of Putrescine concentration (Escherichia coli IAI1 [8]),fold change of Putrescine concentration [9],fold change of Cadaverine concentration (Escherichia coli IAI1 [10]),fold change of Cadaverine concentration [11],fold change of 2-Phenylethylamine concentration [12]
O=C(CCCN1CCC(O)(c2ccc(Br)cc2)CC1)c1ccc(F)cc1 [Bromperidol] (20 µM),0.952,0.965,0.953,0.813,1.02 (inactive),1.02 (inactive),0.916 (inactive),0.99 (inactive),1 (inactive),0.913 (inactive),0.998 (inactive),0.949 (inactive)
C[C@H](CCC(=O)O)[C@H]1CC[C@H]2[C@@H]3C(=O)C[C@@H]4CC(=O)CC[C@]4(C)[C@H]3CC(=O)[C@]12C [Dehydrocholic acid] (20 µM),0.917,0.968,0.94,0.872,1.02 (inactive),0.96 (inactive),0.987 (inactive),0.975 (inactive),1.01 (inactive),0.982 (inactive),1.01 (inactive),0.859 (inactive)
OC[C@@H](O)[C@H](O)[C@@H](O)CO [Xylitol] (50 µM),1,1.05,1.11,1.12,1.08 (inactive),1.06 (inactive),1.06 (inactive),1.03 (inactive),1.19 (inactive),0.916 (inactive),1.02 (inactive),1.08 (inactive)
C#C[C@]1(OC(C)=O)CC[C@H]2[C@@H]3CCC4=C[C@@H](OC(C)=O)CC[C@@H]4[C@H]3CC[C@@]21C [Ethynodiol diacetate] (20 µM),0.766,0.814,1.02,1.14,0.897 (inactive),0.966 (inactive),1.01 (inactive),0.894 (inactive),1 (inactive),1.09 (inactive),1.02 (inactive),1.02 (inactive)
CCC(Cc1c(I)cc(I)c(N)c1I)C(=O)O (stereo not drawn) [Iopanoic acid] (20 µM),0.989,1.13,1,1.05,0.999 (inactive),0.978 (inactive),0.879 (inactive),1.1 (inactive),0.994 (inactive),1.04 (inactive),0.985 (inactive),0.969 (inactive)
Oc1ccc(C2CNCCc3c2cc(O)c(O)c3Cl)cc1 (stereo not drawn) [Fenoldopam] (20 µM),1.08,0.952,0.998,0.973,1.02 (inactive),0.95 (inactive),1.03 (inactive),1.01 (inactive),0.988 (inactive),1.04 (inactive),0.987 (inactive),1.03 (inactive)
COc1ccc(Cl)cc1C(=O)NCCc1ccc(S(=O)(=O)NC(=O)NC2CCCCC2)cc1 [Glibenclamide] (20 µM),1.19,1,1.04,1.04,0.91 (inactive),1.03 (inactive),1.06 (inactive),0.96 (inactive),0.964 (inactive),0.909 (inactive),1.03 (inactive),1.09 (inactive)
O=C(O)c1cn(-c2ccc(F)cc2)c2cc(N3CCNCC3)c(F)cc2c1=O [Sarafloxacin] (20 µM),0.012,0.0263,0.182,0.896,0.129 (active),0.0563 (active),0.8 (inactive),0.832 (inactive),0.651 (active),0.244 (active),0.969 (inactive),0.894 (inactive)
Nc1nc2ccc(OC(F)(F)F)cc2s1 [Riluzole hydrochloride] (20 µM),0.972,0.95,1.06,0.998,1.08 (inactive),0.945 (inactive),0.96 (inactive),0.97 (inactive),0.988 (inactive),0.987 (inactive),0.983 (inactive),0.968 (inactive)
CC(C)c1nc(N(C)S(C)(=O)=O)nc(-c2ccc(F)cc2)c1/C=C/[C@@H](O)C[C@@H](O)CC(=O)O [Rosuvastatin] (20 µM),0.904,1.22,1.02,1.01,0.953 (inactive),1.03 (inactive),0.989 (inactive),1.06 (inactive),1 (inactive),0.951 (inactive),0.989 (inactive),1 (inactive)
CN(CCCN1c2ccccc2CCc2ccccc21)CC(=O)c1ccc(Cl)cc1 [Lofepramine] (20 µM),1.02,0.937,1.02,1.2,0.986 (inactive),1.04 (inactive),0.891 (inactive),1.01 (inactive),1.03 (inactive),0.989 (inactive),0.999 (inactive),0.851 (inactive)
Nc1ccc(S(=O)(=O)Nc2ccc(Cl)nn2)cc1 [Sulfachloropyridazine] (20 µM),1.03,0.966,1.05,0.974,0.939 (inactive),1.01 (inactive),1.04 (inactive),0.964 (inactive),0.976 (inactive),0.962 (inactive),1.01 (inactive),1.14 (inactive)
CNS(=O)(=O)Cc1ccc2[nH]cc(CCN(C)C)c2c1 [Sumatriptan succinate] (20 µM),1.11,0.977,1.21,0.976,0.809 (inactive),1.05 (inactive),1.01 (inactive),0.895 (inactive),0.992 (inactive),1.03 (inactive),1.03 (inactive),1.06 (inactive)
CC(C)(C(=O)O)c1ccc(C(O)CCCN2CCC(C(O)(c3ccccc3)c3ccccc3)CC2)cc1 (stereo not drawn) [Fexofenadine hydrochloride] (20 µM),1.1,1.02,1.09,1.19,0.876 (inactive),1.04 (inactive),0.978 (inactive),0.971 (inactive),0.999 (inactive),1.02 (inactive),1.01 (inactive),0.993 (inactive)
CN1CCC(OC(c2ccccc2)c2ccccc2)CC1 [Diphenylpyraline hydrochloride] (20 µM),0.998,0.955,0.989,1.13,1.05 (inactive),1.01 (inactive),0.999 (inactive),1.01 (inactive),0.995 (inactive),0.979 (inactive),0.983 (inactive),1.05 (inactive)
CN(C)CCCN1c2ccccc2Sc2ccc(Cl)cc21 [Chlorpromazine hydrochloride] (20 µM),0.986,1.21,1.03,1.29,0.88 (inactive),1.06 (inactive),0.908 (inactive),1.14 (inactive),0.959 (inactive),0.934 (inactive),1.01 (inactive),0.935 (inactive)
Nc1nc(=O)n([C@@H]2CS[C@H](CO)O2)cc1F [(-) Emtricitabine] (20 µM),1.11,0.995,0.981,1.12,1.01 (inactive),1.03 (inactive),1.03 (inactive),1.01 (inactive),0.985 (inactive),0.996 (inactive),0.991 (inactive),1.06 (inactive)
CCOC(=O)C(C)(N)Cc1cc(I)c(Oc2cc(I)c(O)c(I)c2)c(I)c1 (stereo not drawn) [Etiroxate hydrochloride] (20 µM),1.06,1.02,1.02,1.14,1.04 (inactive),1.03 (inactive),0.923 (inactive),0.951 (inactive),0.99 (inactive),0.958 (inactive),1 (inactive),1.01 (inactive)
O=C1c2ccccc2C(=O)C1c1ccccc1 [Phenindione] (20 µM),1.17,0.963,0.969,1.07,1.08 (inactive),1 (inactive),1.01 (inactive),0.958 (inactive),1 (inactive),0.984 (inactive),0.976 (inactive),0.977 (inactive)
Nc1ccc(S(=O)(=O)Nc2ccccn2)cc1 [Sulfapyridine] (20 µM),0.891,1.06,1.04,1.03,1.05 (inactive),0.998 (inactive),1.02 (inactive),1.01 (inactive),1 (inactive),0.955 (inactive),0.994 (inactive),1.03 (inactive)
OC(CCN1CCCC1)(c1ccccc1)C1CCCCC1 (stereo not drawn) [Procyclidine hydrochloride] (20 µM),0.903,1.05,1.02,0.966,0.947 (inactive),0.959 (inactive),0.894 (inactive),1.13 (inactive),1.08 (inactive),0.831 (inactive),1.04 (inactive),0.912 (inactive)
O=C(CO)[C@@H](O)[C@H](O)[C@@H](CO)O[C@H]1O[C@H](CO)[C@@H](O)[C@H](O)[C@H]1O [Leucrose] (50 µM),0.936,0.999,1.01,0.99,1.02 (inactive),1.03 (inactive),0.993 (inactive),1.05 (inactive),1 (inactive),1.02 (inactive),0.992 (inactive),0.968 (inactive)
CC1=C(C)C(=O)C(C(CCCCCC(=O)O)c2ccccc2)=C(C)C1=O (stereo not drawn) [Seratrodast] (20 µM),0.927,0.998,1,0.979,1 (inactive),1.01 (inactive),0.908 (inactive),1.05 (inactive),1.02 (inactive),0.965 (inactive),1.01 (inactive),0.899 (inactive)
Nc1nc(/C(=C/CC(=O)O)C(=O)N[C@@H]2C(=O)N3C(C(=O)O)=CCS[C@H]23)cs1 [Ceftibuten] (20 µM),0.5,1.06,1.14,1.27,0.885 (inactive),1.02 (inactive),1.04 (inactive),0.79 (inactive),1.04 (inactive),0.942 (inactive),1.07 (inactive),1.06 (inactive)
